For 1 sequence, binding signal results are on record in PMC7862700, “An all-to-all approach to the identification of sequence-specific readers for epigenetic DNA modifications on cytosine”.

Common to all, as to test: DAPPL (digital affinity profiling via proximity ligation, sequencing); 10 mM Tris-HCl pH 7.5, 50 mM NaCl, 1 mM DTT, 4% glycerol, room temperature, 30 min; GST-TFs on glutathione beads, 16-mer random dsDNA library, 0.1% formaldehyde crosslink after washing; high values mean tight binding
One assay addresses T1, FLI1 (Homo sapiens, UniProt Q01543 1-452).
T1 sequence: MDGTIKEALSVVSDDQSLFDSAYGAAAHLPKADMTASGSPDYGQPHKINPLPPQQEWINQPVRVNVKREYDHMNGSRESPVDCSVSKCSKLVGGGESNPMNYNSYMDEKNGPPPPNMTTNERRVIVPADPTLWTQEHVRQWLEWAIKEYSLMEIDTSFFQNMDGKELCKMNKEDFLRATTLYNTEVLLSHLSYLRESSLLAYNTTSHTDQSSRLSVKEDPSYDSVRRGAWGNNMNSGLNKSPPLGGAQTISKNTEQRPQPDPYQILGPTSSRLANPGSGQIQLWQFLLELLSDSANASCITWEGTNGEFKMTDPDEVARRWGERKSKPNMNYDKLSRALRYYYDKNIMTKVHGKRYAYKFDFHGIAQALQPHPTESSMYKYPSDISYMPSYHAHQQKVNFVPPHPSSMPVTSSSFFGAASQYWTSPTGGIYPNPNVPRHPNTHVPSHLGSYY
The conditions noted are these: protein: recombinant; tags: N-terminal GST; dsDNA, one strand shown. A digest of the protocol: (§1)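 Binding signal is each hexamer's read frequency for a factor divided by its frequency in the tag-only sample. The factors were GST-fused human transcription factors from yeast, captured on glutathione beads, DNA-barcoded and pooled with that sample. Pools were incubated with 200 nmole of a random double-stranded 16-mer DNA library in Tris/NaCl/DTT/glycerol buffer at room temperature for 30 min, then washed, crosslinked with 0.1% formaldehyde, proximity-ligated with BsaI/T4 ligase (1 h, 37 °C), PCR-amplified and sequenced on an Illumina NextSeq500.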

The next assay concerns the target T2, ELK1 (Homo sapiens, UniProt P19419 1-428).
T2 sequence: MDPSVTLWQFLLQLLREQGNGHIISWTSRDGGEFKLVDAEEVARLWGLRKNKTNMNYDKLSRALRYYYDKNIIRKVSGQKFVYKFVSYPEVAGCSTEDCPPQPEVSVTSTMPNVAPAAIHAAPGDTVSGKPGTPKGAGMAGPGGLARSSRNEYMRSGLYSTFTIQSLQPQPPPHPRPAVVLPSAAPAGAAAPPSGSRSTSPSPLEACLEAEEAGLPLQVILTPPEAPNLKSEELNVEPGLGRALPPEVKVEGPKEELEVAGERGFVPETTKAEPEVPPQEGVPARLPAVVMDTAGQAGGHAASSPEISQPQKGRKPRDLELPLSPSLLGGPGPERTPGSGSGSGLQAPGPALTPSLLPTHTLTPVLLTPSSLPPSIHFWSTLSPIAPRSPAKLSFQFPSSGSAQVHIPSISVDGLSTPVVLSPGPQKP
To be noted: protein: recombinant; tags: N-terminal GST; dsDNA, one strand shown. Put shortly:
as §1

Another assay addresses T3, GABPA (Homo sapiens, UniProt Q06546 1-454).
T3 sequence: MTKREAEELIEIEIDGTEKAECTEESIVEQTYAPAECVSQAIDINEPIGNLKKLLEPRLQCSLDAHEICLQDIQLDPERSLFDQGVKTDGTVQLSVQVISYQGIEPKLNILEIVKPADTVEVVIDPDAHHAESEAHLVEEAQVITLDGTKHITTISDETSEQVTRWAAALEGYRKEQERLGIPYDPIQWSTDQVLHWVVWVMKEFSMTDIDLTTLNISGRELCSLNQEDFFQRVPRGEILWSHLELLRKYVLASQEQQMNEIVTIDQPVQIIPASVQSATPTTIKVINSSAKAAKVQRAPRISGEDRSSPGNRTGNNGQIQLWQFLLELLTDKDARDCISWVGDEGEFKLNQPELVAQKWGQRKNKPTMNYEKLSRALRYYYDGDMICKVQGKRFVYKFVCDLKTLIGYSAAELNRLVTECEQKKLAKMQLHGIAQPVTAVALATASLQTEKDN
The conditions noted are these: protein: recombinant; tags: N-terminal GST; dsDNA, one strand shown. A digest of the protocol: as §1

The next assay addresses T4, ERG (Homo sapiens, UniProt P11308 1-479).
T4 sequence: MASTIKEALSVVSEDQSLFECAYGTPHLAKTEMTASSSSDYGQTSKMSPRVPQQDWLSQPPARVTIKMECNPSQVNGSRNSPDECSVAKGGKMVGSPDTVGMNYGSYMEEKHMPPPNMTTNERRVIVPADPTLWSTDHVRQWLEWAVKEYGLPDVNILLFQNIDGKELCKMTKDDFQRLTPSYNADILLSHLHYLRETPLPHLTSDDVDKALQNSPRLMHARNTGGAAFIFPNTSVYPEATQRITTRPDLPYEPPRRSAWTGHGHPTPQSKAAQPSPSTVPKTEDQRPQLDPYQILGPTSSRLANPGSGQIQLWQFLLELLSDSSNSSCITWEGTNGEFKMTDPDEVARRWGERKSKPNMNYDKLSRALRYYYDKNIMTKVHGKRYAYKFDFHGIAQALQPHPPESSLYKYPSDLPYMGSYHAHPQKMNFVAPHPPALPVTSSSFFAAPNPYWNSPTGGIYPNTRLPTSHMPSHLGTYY
The conditions noted are these: protein: recombinant; tags: N-terminal GST; dsDNA, one strand shown. A digest of the protocol:
as §1

In another assay the target is ELF1 (Homo sapiens, UniProt P32519 1-619). To be noted: protein: recombinant; tags: N-terminal GST; dsDNA, one strand shown. A digest of the protocol: as §1
The target in the next assay is T5, EHF (Homo sapiens, UniProt Q9NZC4 1-300).
T5 sequence: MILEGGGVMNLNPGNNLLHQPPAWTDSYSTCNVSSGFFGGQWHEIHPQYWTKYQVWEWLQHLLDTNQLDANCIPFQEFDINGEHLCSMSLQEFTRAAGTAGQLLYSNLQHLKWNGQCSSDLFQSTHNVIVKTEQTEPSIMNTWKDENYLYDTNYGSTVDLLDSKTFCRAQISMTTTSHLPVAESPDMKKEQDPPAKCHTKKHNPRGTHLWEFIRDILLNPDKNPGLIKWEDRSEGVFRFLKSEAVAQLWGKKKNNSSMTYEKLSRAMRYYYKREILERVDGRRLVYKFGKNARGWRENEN
The conditions noted are these: protein: recombinant; tags: N-terminal GST; dsDNA, one strand shown. Put shortly: as §1

The next assay addresses SPI1 (Homo sapiens, UniProt P17947 1-270). The conditions noted are these: protein: recombinant; tags: N-terminal GST; dsDNA, one strand shown. A digest of the protocol: as §1
The target of the next assay is SPIB (Homo sapiens, UniProt Q01892 1-262). To be noted: protein: recombinant; tags: N-terminal GST; dsDNA, one strand shown. A digest of the protocol: as §1
In a further assay the target is T6, ELK3 (Homo sapiens, UniProt P41970 1-407).
T6 sequence: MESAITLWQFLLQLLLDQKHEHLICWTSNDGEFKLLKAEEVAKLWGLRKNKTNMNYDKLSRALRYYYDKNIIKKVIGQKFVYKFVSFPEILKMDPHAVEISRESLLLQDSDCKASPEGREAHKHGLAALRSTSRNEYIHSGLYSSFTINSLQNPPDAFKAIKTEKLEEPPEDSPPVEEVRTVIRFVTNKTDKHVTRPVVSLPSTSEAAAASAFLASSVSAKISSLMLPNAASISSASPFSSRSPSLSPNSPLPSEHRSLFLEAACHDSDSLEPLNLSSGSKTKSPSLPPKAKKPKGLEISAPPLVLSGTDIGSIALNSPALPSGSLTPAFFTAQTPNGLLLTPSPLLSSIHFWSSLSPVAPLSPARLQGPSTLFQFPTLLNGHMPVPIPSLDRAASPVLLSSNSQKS
To be noted: protein: recombinant; tags: N-terminal GST; dsDNA, one strand shown. A digest of the protocol: as §1

The target of another assay is T7, FEV (Homo sapiens, UniProt Q99581 1-238).
T7 sequence: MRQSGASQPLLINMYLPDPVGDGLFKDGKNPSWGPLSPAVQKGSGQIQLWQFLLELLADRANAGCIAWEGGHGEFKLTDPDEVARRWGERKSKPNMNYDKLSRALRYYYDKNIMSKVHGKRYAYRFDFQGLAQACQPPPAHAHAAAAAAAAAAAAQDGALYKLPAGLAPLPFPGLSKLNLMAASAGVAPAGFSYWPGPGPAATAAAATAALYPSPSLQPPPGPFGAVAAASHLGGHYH
The conditions noted are these: protein: recombinant; tags: N-terminal GST; dsDNA, one strand shown. A digest of the protocol: as §1

Another assay deals with ETV5 (Homo sapiens, UniProt P41161 1-510). The conditions noted are these: protein: recombinant; tags: N-terminal GST; dsDNA, one strand shown. Put shortly: as §1
The next assay deals with HSF1 (Homo sapiens, UniProt Q00613 1-529). To be noted: protein: recombinant; tags: N-terminal GST; chain copies: 3; dsDNA, one strand shown. Put shortly: as §1
The target in a further assay is T8, SPIC (Homo sapiens, UniProt Q8N5J4 1-248).
T8 sequence: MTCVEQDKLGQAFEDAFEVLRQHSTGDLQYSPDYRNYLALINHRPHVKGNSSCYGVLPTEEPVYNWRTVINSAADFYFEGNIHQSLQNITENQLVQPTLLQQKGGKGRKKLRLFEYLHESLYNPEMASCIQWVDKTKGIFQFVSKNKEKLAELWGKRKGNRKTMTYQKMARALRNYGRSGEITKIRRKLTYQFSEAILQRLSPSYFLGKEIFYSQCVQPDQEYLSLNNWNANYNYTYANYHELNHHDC
To be noted: protein: recombinant; tags: N-terminal GST; dsDNA, one strand shown. Put shortly:
as §1

The target of another assay is ELF4 (Homo sapiens, UniProt Q99607 1-663). To be noted: protein: recombinant; tags: N-terminal GST; dsDNA, one strand shown. Put shortly: as §1
For a further assay, the target named is T9, ELK4 (Homo sapiens, UniProt P28324-2 1-405).
T9 sequence: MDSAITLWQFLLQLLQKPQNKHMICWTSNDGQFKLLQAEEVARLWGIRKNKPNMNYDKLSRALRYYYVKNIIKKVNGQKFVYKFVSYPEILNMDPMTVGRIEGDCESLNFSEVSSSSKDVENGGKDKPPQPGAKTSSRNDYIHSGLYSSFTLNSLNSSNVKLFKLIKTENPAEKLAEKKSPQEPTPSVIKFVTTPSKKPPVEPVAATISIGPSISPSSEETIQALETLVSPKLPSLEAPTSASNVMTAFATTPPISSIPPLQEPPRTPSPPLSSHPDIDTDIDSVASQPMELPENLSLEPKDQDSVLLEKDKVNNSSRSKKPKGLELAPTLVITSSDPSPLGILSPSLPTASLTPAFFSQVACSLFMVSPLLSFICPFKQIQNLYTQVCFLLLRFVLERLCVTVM
The conditions noted are these: protein: recombinant; tags: N-terminal GST; dsDNA, one strand shown. A digest of the protocol:
as §1

For the next assay, the target named is T10, ETV2 (Homo sapiens, UniProt O00321 1-342).
T10 sequence: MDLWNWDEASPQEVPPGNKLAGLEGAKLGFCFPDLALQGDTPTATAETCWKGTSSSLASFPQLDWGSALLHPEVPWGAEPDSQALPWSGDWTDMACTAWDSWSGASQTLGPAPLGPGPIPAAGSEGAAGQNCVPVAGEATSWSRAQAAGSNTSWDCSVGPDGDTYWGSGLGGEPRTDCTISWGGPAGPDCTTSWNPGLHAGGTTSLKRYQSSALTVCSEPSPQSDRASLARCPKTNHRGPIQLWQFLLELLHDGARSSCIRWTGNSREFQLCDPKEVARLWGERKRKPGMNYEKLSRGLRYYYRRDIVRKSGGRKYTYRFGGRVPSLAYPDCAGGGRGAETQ
To be noted: protein: recombinant; tags: N-terminal GST; dsDNA, one strand shown. Put shortly: as §1

For a further assay, the target named is T11, ELF3 (Homo sapiens, UniProt P78545 1-371).
T11 sequence: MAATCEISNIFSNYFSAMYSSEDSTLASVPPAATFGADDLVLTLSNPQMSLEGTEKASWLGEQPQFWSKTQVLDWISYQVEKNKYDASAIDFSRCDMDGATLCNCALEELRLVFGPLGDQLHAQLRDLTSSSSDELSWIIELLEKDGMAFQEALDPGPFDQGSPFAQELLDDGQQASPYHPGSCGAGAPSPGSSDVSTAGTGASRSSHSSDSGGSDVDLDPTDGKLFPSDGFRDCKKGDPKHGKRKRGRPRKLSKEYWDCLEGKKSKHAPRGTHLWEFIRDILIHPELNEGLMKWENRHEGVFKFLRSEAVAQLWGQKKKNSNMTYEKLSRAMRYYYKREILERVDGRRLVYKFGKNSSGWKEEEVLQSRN
The conditions noted are these: protein: recombinant; tags: N-terminal GST; dsDNA, one strand shown. Put shortly: as §1

The target in another assay is CRX (Homo sapiens, UniProt O43186 1-299). To be noted: protein: recombinant; tags: N-terminal GST; dsDNA, one strand shown. Put shortly: as §1
Another assay deals with ETV1 (Homo sapiens, UniProt P50549 1-477). The conditions noted are these: protein: recombinant; tags: N-terminal GST; dsDNA, one strand shown. A digest of the protocol: as §1
Chain of ETV1 (P50549 whole entry): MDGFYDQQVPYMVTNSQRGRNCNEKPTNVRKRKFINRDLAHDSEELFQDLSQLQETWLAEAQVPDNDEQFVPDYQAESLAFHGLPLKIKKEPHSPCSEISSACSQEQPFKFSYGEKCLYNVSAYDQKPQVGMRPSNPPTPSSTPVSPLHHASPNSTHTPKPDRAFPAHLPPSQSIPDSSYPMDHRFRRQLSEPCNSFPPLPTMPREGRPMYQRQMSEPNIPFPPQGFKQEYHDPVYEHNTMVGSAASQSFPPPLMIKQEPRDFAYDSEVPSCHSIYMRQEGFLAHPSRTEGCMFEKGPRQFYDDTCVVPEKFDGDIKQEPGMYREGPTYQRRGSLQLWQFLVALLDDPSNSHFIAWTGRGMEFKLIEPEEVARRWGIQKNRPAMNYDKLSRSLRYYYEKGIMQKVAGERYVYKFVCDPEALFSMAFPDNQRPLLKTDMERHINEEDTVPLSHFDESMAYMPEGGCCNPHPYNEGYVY

Chain of ETV5 (P41161 whole entry): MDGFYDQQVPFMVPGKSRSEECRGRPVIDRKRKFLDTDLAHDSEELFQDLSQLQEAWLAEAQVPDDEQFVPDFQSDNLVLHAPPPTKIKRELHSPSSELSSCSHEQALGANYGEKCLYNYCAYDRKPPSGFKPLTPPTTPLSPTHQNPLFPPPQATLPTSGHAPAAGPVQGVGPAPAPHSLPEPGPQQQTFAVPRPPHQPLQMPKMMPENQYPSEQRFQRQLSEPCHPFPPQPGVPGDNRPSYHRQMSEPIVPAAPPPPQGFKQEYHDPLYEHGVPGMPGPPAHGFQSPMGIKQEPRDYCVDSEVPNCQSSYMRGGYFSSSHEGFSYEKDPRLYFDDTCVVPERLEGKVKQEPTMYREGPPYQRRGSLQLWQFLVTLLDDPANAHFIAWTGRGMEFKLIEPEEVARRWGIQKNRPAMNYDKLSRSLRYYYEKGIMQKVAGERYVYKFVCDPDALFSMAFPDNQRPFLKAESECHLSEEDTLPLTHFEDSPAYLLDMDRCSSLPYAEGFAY
Chain of ELF1 (P32519 whole entry): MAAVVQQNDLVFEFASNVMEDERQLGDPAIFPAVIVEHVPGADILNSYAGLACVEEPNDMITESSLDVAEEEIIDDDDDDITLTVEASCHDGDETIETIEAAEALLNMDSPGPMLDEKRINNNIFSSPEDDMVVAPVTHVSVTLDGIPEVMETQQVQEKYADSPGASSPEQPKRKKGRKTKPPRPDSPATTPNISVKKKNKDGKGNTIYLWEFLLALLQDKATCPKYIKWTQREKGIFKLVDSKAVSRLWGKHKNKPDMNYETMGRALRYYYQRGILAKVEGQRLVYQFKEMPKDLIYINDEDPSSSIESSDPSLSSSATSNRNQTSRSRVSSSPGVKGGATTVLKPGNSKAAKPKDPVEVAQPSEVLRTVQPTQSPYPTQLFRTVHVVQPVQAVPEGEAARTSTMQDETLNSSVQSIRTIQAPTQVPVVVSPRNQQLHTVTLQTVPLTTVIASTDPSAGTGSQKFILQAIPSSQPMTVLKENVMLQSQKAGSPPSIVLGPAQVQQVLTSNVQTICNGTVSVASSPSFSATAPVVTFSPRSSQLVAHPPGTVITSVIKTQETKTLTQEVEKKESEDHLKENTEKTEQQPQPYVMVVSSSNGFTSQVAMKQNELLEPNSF
Chain of CRX (O43186 whole entry): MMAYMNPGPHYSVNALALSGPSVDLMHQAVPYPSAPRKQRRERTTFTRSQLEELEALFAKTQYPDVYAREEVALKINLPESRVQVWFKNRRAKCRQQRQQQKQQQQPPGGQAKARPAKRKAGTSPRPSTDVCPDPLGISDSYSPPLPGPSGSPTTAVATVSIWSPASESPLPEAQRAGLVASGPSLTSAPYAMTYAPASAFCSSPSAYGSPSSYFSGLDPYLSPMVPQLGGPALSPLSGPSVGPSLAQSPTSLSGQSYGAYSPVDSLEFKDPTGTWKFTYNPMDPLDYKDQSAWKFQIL
Chain of SPIB (Q01892 whole entry): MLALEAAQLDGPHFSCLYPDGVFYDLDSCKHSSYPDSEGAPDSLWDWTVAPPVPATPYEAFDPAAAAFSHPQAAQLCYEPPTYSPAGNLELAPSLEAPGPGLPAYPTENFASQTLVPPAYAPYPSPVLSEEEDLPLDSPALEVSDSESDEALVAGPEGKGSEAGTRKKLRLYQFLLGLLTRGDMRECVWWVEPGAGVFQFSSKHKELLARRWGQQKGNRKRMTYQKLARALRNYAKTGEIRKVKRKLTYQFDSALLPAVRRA
Chain of ELF4 (Q99607 whole entry): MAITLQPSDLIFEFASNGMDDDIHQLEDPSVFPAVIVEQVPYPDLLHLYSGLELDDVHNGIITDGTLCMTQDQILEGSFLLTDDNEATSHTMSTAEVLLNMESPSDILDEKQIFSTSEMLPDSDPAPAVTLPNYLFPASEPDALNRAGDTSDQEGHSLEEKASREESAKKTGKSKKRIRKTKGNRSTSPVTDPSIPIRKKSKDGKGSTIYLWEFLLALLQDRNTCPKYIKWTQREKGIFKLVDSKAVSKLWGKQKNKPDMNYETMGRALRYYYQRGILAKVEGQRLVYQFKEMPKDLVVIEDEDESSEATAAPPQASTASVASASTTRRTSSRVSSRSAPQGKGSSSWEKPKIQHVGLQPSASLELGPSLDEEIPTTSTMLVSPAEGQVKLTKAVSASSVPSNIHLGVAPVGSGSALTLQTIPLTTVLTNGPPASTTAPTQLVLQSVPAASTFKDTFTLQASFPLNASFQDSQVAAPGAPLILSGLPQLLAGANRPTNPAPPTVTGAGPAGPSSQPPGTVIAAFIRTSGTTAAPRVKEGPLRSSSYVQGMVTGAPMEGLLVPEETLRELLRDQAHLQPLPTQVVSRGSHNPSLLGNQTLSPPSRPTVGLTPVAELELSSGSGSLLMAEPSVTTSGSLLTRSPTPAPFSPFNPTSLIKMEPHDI
Chain of HSF1 (Q00613 whole entry): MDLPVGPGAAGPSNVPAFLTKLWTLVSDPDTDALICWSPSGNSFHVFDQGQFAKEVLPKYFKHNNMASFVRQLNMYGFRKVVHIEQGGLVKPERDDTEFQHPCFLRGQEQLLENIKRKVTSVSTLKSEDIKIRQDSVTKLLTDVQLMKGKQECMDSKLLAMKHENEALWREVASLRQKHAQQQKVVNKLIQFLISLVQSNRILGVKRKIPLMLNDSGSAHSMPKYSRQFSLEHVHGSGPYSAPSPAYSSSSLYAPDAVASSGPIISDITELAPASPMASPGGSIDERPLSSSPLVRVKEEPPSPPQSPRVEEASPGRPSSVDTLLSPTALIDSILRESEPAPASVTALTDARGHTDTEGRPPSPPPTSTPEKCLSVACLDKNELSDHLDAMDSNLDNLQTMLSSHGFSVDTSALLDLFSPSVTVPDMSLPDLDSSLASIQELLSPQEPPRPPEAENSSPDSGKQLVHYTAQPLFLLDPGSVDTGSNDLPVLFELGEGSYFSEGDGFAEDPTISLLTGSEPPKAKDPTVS

For the sequence CTCCTG, the binding signal in the assay with FLI1 is 1.66 fold enrichment (6-mer frequency, TF over GST control); with ELK1, 1.69 fold enrichment (6-mer frequency, TF over GST control); in the assay with GABPA, 1.74 fold enrichment (6-mer frequency, TF over GST control); with ERG, 1.51 fold enrichment (6-mer frequency, TF over GST control); in the assay with ELF1, 1.65 fold enrichment (6-mer frequency, TF over GST control); with EHF, 1.33 fold enrichment (6-mer frequency, TF over GST control). The binding signal was 1.58 fold enrichment (6-mer frequency, TF over GST control) with SPI1; 1.7 fold enrichment (6-mer frequency, TF over GST control) in the assay with SPIB; 1.73 fold enrichment (6-mer frequency, TF over GST control) with ELK3; 1.57 fold enrichment (6-mer frequency, TF over GST control) with FEV; 1.71 fold enrichment (6-mer frequency, TF over GST control) with ETV5; 1.52 fold enrichment (6-mer frequency, TF over GST control) in the assay with HSF1. Besides, the binding signal is 1.37 fold enrichment (6-mer frequency, TF over GST control) with SPIC; 1.65 fold enrichment (6-mer frequency, TF over GST control) with ELF4; 1.35 fold enrichment (6-mer frequency, TF over GST control) in the assay with ELK4; 1.62 fold enrichment (6-mer frequency, TF over GST control) with ETV2; 1.47 fold enrichment (6-mer frequency, TF over GST control) with ELF3; 1.46 fold enrichment (6-mer frequency, TF over GST control) with CRX. In addition, in the assay with ETV1, the binding signal is 1.79 fold enrichment (6-mer frequency, TF over GST control).
